In paper PMC5540273 (PLoS ONE, 2017):

System: T1, p38-gamma
T1 construct: gene MAPK12
Settings: concentration: 1 μM, replicates: in singlicate; n = 1
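Further: KINOMEscan kinase panel screen.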

Going from `COc1ccc(-c2coc3ccc(-c4nnc(C)o4)cc23)cc1` to `CSc1ccc(-c2nc3n(c2-c2ccncc2)CCC3)cc1` [SKF-105561], the “%Inh” value rises from 0% to 30%.

First: Cc1ccc(NC(=O)Nc2ccccc2)cc1-c1ccc(C(=O)Nc2ccncc2)cc1 [GSK1398471]
Second: Cc1ccc(NC(=O)Nc2ccc(Cl)cc2)cc1-c1ccc(C(=O)Nc2ccncc2)cc1 [GSK1398472]
The “%Inh” value of the first is lower: 12% for the first, 23% for the second.

Compared with `CC(C)c1cc(-c2ccc3c(N)n[nH]c3c2)nc(N)n1` [GSK2250882], `Cc1ccccc1-c1cc(-c2c[nH]nc2-c2ccccn2)ccn1` [GW680061] is lower in “%Inh” value: 43% for the first, 0% for the second.

Compared with `CC(=O)c1cccc(NC(=O)NC2CCN(c3ccnc(Nc4ccc(F)cc4)n3)C2)c1` (centres unmarked) [GSK1379710], `Cn1cncc1C(=O)NC1CCN(c2ccnc(Nc3ccc(F)cc3)n2)C1` (centres unmarked) [GSK1379717] is lower in “%Inh” value: 3% for the first, 0% for the second.

First: O=C1NC(=O)C(c2ccc(Cl)cc2)=C1Nc1ccc(O)cc1 [SB-340867]
Second: COc1ccc(Nc2nccc(-c3ccc(NC(=O)c4cc5cc(F)ccc5[nH]4)cc3)n2)cc1 [GSK1229496]
The “%Inh” value of the first is lower: 0% for the first, 1% for the second.

`CC(=O)c1c(C)c2cnc(Nc3ccn(C)n3)nc2n(C2CCCC2)c1=O` and `Cc1c(Cn2c3ccccc3n3c(=O)cc(N4CCOCC4)nc23)cccc1C(F)(F)F` [GSK2306394] are the same in “%Inh” value: 0% for the first, 0% for the second.

Compared with `Nc1ncnc2occ(-c3ccc4c(c3)CCN4C(=O)Cc3cc(F)ccc3F)c12` [GSK2645446], `CNCc1ccc2nc(NC(=O)c3ccc(C(C)(C)C)cc3)cn2c1` is higher in “%Inh” value: 7% for the first, 26% for the second.
